Read-out in assay [1]: sulfotransferase 2A1 (SULT2A1), SULT2A1 (gene 6822)
Kind of assay: LTEA_HepaRG_SULT2A1: Life Technologies and Expression Analysis (LTEA) Assay for sulfotransferase 2A1 (SULT2A1) using HepaRG (AID 2283531). The following applies: mRNA level, 48 h; actives raise or lower the signal. In short, it runs like this: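 Gene-expression endpoint in a human liver cell line: SULT2A1 mRNA change after 48 h chemical treatment, curves fitted in both directions relative to 0.5% DMSO vehicle. Concentrations spanned eight half-log steps from 100 uM.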

Read-out in assay [2]: Transforming Growth Factor (TGFA), TGFA (gene 7039)
Kind of assay: LTEA_HepaRG_TGFA: Life Technologies and Expression Analysis (LTEA) Assay for Transforming Growth Factor (TGFA) using HepaRG (AID 2283532). Particulars: mRNA level, 48 h; actives raise or lower the signal. A digest of the protocol: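 HepaRG (human liver line), 48 h exposure, 8 conc. half-log down from 100 uM, 0.5% DMSO vehicle, duplicates; serum-free induction medium. TGFA mRNA by TaqMan qRT-PCR, ACTB/GAPDH/POLR2A normalization; gain/loss fit vs DMSO.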

Read-out in assay [3]: Transforming Growth Factor (TGFB1), TGFB1 (gene 7040)
Kind of assay: LTEA_HepaRG_TGFB1: Life Technologies and Expression Analysis (LTEA) Assay for Transforming Growth Factor (TGFB1) Transporter using HepaRG (AID 2283533). Particulars: mRNA level, 48 h; actives raise or lower the signal. In short, it runs like this:
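Eight-point concentration-response (max 100 uM, half-log) in HepaRG under serum-free induction conditions, 48 h. TGFB1 mRNA by qRT-PCR, housekeeping-normalized.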

Read-out in assay [4]: TIMP1, TIMP1 (gene 7076)
Kind of assay: LTEA_HepaRG_TIMP1: Life Technologies and Expression Analysis (LTEA) Assay for TIMP1 using HepaRG (AID 2283534).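 Further: TaqMan qRT-PCR signal normalized to ACTB GAPDH and POLR2A housekeeping genes.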 The following applies: mRNA level, 48 h; actives raise or lower the signal. In short, it runs like this:
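TIMP1 induction or repression in HepaRG cells after 48 h chemical exposure (eight concentrations, highest 100 uM), assessed by normalized qRT-PCR with bidirectional fitting to DMSO controls.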

Read-out in assay [5]: Tumor necrosis factor receptor 1 (TNFRSF1A), TNFRSF1A (gene 7132)
Kind of assay: LTEA_HepaRG_TNFRSF1A: Life Technologies and Expression Analysis (LTEA) Assay for Tumor necrosis factor receptor 1 (TNFRSF1A) using HepaRG (AID 2283535). The following applies: mRNA level, 48 h; actives raise or lower the signal. A digest of the protocol: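 Assay uses 48 h chemical treatment of differentiated HepaRG monolayers, tested in duplicate at eight concentrations from 100 uM downward in 0.5% DMSO. mRNA is normalized to ACTB, GAPDH and POLR2A, with induction or suppression fitted relative to vehicle.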

Read-out in assay [6]: Thyroid Hormone Responsive (THRSP), THRSP (gene 7069)
Kind of assay: LTEA_HepaRG_THRSP: Life Technologies and Expression Analysis (LTEA) Assay for Thyroid Hormone Responsive (THRSP) using HepaRG (AID 2283536). The following applies: mRNA level, 48 h; actives raise or lower the signal. In short, it runs like this:
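mRNA induction or loss relative to 0.5% DMSO vehicle was fitted bidirectionally across an eight-point curve whose highest exposure was 100 uM. Human HepaRG liver cells received chemicals in duplicate over 48 h before RNA extraction.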

Read-out in assay [7]: Cellular tumor antigen p53 (Homo sapiens) (UniProt P04637)
Kind of assay: LTEA_HepaRG_TP53: Life Technologies and Expression Analysis (LTEA) Assay for Tumor Protein P53 (TP53) using HepaRG (AID 2283537). Particulars: mRNA level, 48 h; actives raise or lower the signal. A digest of the protocol: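 Read-out is TP53 transcript level by microfluidic qRT-PCR, normalised to three housekeeping genes and fitted bidirectionally against DMSO. Human HepaRG cells received compounds for 48 h, highest concentration 100 uM.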

Read-out in assay [8]: UDP glucuronosyltransferase (UGT1A1), UGT1A1 (gene 54658)
Kind of assay: LTEA_HepaRG_UGT1A1: Life Technologies and Expression Analysis (LTEA) Assay for UDP glucuronosyltransferase (UGT1A1) using HepaRG (AID 2283538). The following applies: mRNA level, 48 h; actives raise or lower the signal. In short, it runs like this:
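Readout is UGT1A1 transcript level by qRT-PCR, normalized to three housekeeping genes, after 48 h chemical treatment of HepaRG cells. Concentrations ran from 100 uM down in half-log steps with 0.5% DMSO, and gain or loss relative to DMSO was fitted.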

Read-out in assay [9]: UDP glucuronosyltransferase (UGT1A6), UGT1A6 (gene 54578)
Kind of assay: LTEA_HepaRG_UGT1A6: Life Technologies and Expression Analysis (LTEA) Assay for UDP glucuronosyltransferase (UGT1A6) using HepaRG (AID 2283539). Particulars: mRNA level, 48 h; actives raise or lower the signal. A digest of the protocol:
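Measures mRNA change in HepaRG hepatic cells exposed 48 h to chemicals (eight-point, maximum 100 uM, 0.5% DMSO vehicle) in serum-free induction medium. Expression normalized to endogenous controls; DMSO served as negative control and baseline.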

Read-out in assay [10]: X-box binding protein 1 (XBP1), XBP1 (gene 7494)
Kind of assay: LTEA_HepaRG_XBP1: Life Technologies and Expression Analysis (LTEA) Assay for X-box binding protein 1 (XBP1) using HepaRG (AID 2283540). Particulars: mRNA level, 48 h; actives raise or lower the signal. In short, it runs like this: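 Eight concentrations (half-log, highest 100 uM, 0.5% DMSO) tested in duplicate on HepaRG cells over 48 h in serum-free induction medium; qRT-PCR of XBP1 normalised to ACTB, GAPDH, POLR2A.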

Assay [11] is described as follows: LTEA_HepaRG_LDH_cytotoxicity: Cytotoxicity Assessment in the Life Technologies and Expression Analysis (LTEA) Assay (AID 2283563; active means hit-call score of the fitted dose curve at least 0.9, where 1 is the maximum). In short, it runs like this: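 Spent-medium LDH after 48 h chemical exposure of HepaRG cells in serum-free induction medium; eight concentrations, half-log dilutions from 100 uM, duplicate wells, fitted upward relative to 0.5% DMSO.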

Assay [12] can be described thus: TOX21_p53_BLA_p2_viability: Viability Assessment in the Tox21 HCT-116 p53 Agonism Beta-lactamase Assay, Phase 2 (AID 2283591; active means hit-call score of the fitted dose curve at least 0.9, where 1 is the maximum;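 further: compound exposure lasted 16 h at 37 °C; actives lower the ATP signal meaning cytotoxicity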). In short, it runs like this: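 Cytotoxicity readout: CellTiter-Glo ATP luminescence, 30 min at room temperature, after the beta-lactamase read. Cells were HCT116 exposed 16 h at 37C to compounds pin-transferred at 217-fold dilution from DMSO stocks.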

The target of assay [13] is Cellular tumor antigen p53 (Homo sapiens) (UniProt P04637). Kind of assay: TOX21_p53_BLA_p2_ratio: Tox21 HCT-116 p53 Agonism Beta-lactamase Assay, Ratio, Phase 2 (AID 2283592; active means hit-call score of the fitted dose curve at least 0.9, where 1 is the maximum). A digest of the protocol: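 Human colon HCT116 cells with an inducible p53 beta-lactamase reporter are exposed to test chemicals for 16 h at 37C. Reporter induction is read as the 460/530 nm emission ratio after CCF4-AM loading, normalized to DMSO.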

The nature of assay [14]: TOX21_p53_BLA_p3_viability: Viability Assessment in the Tox21 HCT-116 p53 Agonism Beta-lactamase Assay, Phase 3 (AID 2283593; active means hit-call score of the fitted dose curve at least 0.9, where 1 is the maximum;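 further: cells exposed to compound for 16 h before reading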). In short, it runs like this:
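Cellular ATP was quantified by CellTiter-Glo luminescence, read after 30 min at room temperature. Beforehand, HCT116 cells (4000/well) received compound 5 h post-seeding, 217-fold diluted from DMSO, then incubated 16 h at 37C.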

Assay [15] addresses Cellular tumor antigen p53 (Homo sapiens) (UniProt P04637). Kind of assay: TOX21_p53_BLA_p3_ratio: Tox21 HCT-116 p53 Agonism Beta-lactamase Assay, Ratio, Phase 3 (AID 2283596; active means hit-call score of the fitted dose curve at least 0.9, where 1 is the maximum). In short, it runs like this: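 HCT116 p53-bla cells (4000/well) given compound in DMSO (217-fold dilution) after 5 h, incubated 16 h at 37C. CCF4-AM substrate 2 h at room temperature; 460/530 nm emission ratio, gain fitted against DMSO.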

Assay [16] in a line: TOX21_p53_BLA_p4_viability: Viability Assessment in the Tox21 HCT-116 p53 Agonism Beta-lactamase Assay, Phase 4 (AID 2283597; active means hit-call score of the fitted dose curve at least 0.9, where 1 is the maximum;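 further: hits lower the luminescence signal meaning cytotoxicity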). In short, it runs like this: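 Luminescent ATP readout (CellTiter-Glo, 30 min, room temperature) in the same wells as the p53 bla ratio. HCT116 cells were treated for 16 h at 37C with DMSO-dissolved compounds.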
The target of assay [17] is Cellular tumor antigen p53 (Homo sapiens) (UniProt P04637). Kind of assay: TOX21_p53_BLA_p5_ratio: Tox21 HCT-116 p53 Agonism Beta-lactamase Assay, Ratio, Phase 5 (AID 2283599; active means hit-call score of the fitted dose curve at least 0.9, where 1 is the maximum). In short, it runs like this: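 Beta-lactamase reporter ratio (blue 460 nm over green 530 nm, 405 nm excitation) after 2 h CCF4-AM loading, in HCT-116 cells exposed 16 h at 37 C to compounds pinned at 217-fold dilution. Increases relative to DMSO baseline scored.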

A short description of assay [18]: TOX21_p53_BLA_p5_viability: Viability Assessment in the Tox21 HCT-116 p53 Agonism Beta-lactamase Assay, Phase 5 (AID 2283600; active means hit-call score of the fitted dose curve at least 0.9, where 1 is the maximum). In short, it runs like this: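 Seeded cells (4000/well) settle 5 h before compound addition. Plates then incubate 16 h at 37C, receive FRET substrate for 2 h, and finally CellTiter-Glo, with luminescence measured after a 30 min room-temperature incubation.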

The nature of assay [19]: ATG_XTT_Cytotoxicity: Cytotoxicity Assessment in the Attagene TRANS-FACTORIAL HepG2 Assay (AID 2283584; active means hit-call score of the fitted dose curve at least 0.9, where 1 is the maximum). A digest of the protocol: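 24 h chemical exposure of reporter-transfected HepG2; XTT signal loss vs DMSO indicates cytotoxicity.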
Assay [20] addresses Cellular tumor antigen p53 (Homo sapiens) (UniProt P04637). Kind of assay: TOX21_p53_BLA_p4_ratio: Tox21 HCT-116 p53 Agonism Beta-lactamase Assay, Ratio, Phase 4 (AID 2283601; active means hit-call score of the fitted dose curve at least 0.9, where 1 is the maximum). In short, it runs like this: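 Signal is the blue/green (460nm/530nm) ratio of cleaved versus uncleaved CCF4-AM substrate, read after 2 h substrate loading. Cells were HCT116 carrying the p53-responsive beta-lactamase reporter, dosed 16 h at 37C, 5% CO2; CellTiter-Glo measured in parallel.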

Records with an inconclusive call do not appear. Calls of active or inactive are those of the source. How the source made its calls, unless noted: active means hit-call score of the fitted dose curve at least 0.9, where 1 is the maximum; inactive means score below 0.9.

Chain of Cellular tumor antigen p53 (Homo sapiens) (P04637 whole entry, looked up): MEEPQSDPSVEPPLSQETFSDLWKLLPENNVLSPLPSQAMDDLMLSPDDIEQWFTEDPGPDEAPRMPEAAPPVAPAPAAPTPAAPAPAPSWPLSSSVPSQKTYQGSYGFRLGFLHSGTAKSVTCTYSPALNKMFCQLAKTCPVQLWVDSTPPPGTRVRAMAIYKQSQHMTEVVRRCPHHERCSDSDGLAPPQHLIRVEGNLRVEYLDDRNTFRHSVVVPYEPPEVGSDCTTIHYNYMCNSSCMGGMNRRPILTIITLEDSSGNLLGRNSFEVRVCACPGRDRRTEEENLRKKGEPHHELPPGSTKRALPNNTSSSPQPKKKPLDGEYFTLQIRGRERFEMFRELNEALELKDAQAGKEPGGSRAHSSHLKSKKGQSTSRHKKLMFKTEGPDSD

For the compound `Cc1ccc(N)c(N)c1`, the result in [1], in assay [2], in [3], in [4], in assay [5] and in assay [6] was inactive. Further, the result in assay [7], in [9], in [10], in [11], in assay [12] and in assay [13] was inactive. For the same compound, the call in assay [14], in assay [15], in assay [16], in assay [17] and in assay [18] was inactive. Moreover, the half-maximal activity concentration (AC50) (usually the concentration at which the activity in the assay is half-maximal) in [8] was 50 µM (active).
Consider `O=[N+]([O-])C(Br)(CO)CO`, for which the compound was called inactive in assay [1], in [2], in assay [3], in [4], in assay [5] and in assay [6]. For the same compound, the outcome in [8], in [10], in assay [11] and in assay [19] was inactive.
On to `O=C(Oc1ccc(Br)cc1)N1CCN2CCC1CC2`, for which the result in assay [1], in assay [2], in assay [3], in [4], in assay [5] and in assay [7] was inactive. For the same compound, the outcome in assay [8], in assay [9], in [10], in [12], in assay [14] and in assay [16] was inactive. Besides, the call in assay [18] and in assay [20] was inactive. In addition, the AC50 in assay [6] was 34.8 µM (active).
Turning to `CC(C)(OOC(C)(C)c1ccccc1)c1ccccc1`, the outcome in assay [1], in assay [2], in [3], in assay [4], in assay [5] and in [6] was inactive. Also, the outcome in assay [7], in assay [9], in assay [10], in [11], in assay [19] and in [13] was inactive. Further, the outcome in assay [14], in [16], in [17], in assay [18] and in assay [20] was inactive. For the same compound, the AC50 in assay [8] is 24.4 µM (active).
For the compound `CCCCCOC(=O)c1ccccc1C(=O)OCCCCC`, the call in [1], in assay [2], in assay [3], in assay [4], in assay [5] and in assay [6] was inactive. Besides, the call in assay [7], in assay [8], in [10], in [11], in assay [19] and in [12] was inactive. Moreover, the result in [15], in [16] and in [17] was inactive.
Take `Cn1cc(-c2ccccc2)c(=O)c(-c2cccc(C(F)(F)F)c2)c1`: the AC50 in assay [1] is 9.92 µM (active); in assay [8], 8.71 µM (active); in assay [10], 15 µM (active). Besides, the compound was classed as inactive in assay [2], in [4], in assay [5], in assay [6], in assay [7] and in assay [9]. Further, the compound was called inactive in assay [11], in assay [19], in assay [12], in [13], in assay [15] and in assay [17].
For `Nc1ccc(Cc2ccc(N)cc2)cc1`, the outcome in assay [1], in assay [2], in [3], in assay [4], in assay [5] and in [6] was inactive. Besides, the call in assay [7], in [9], in assay [10], in [11], in [19] and in [12] was inactive. Moreover, the outcome in assay [13], in assay [15], in assay [16], in assay [17] and in assay [18] was inactive. Further, in assay [8], the AC50 is 26.2 µM (active).

These data come from PubChem BioAssay (EPA / NIEHS).
